# Results from PubChem BioAssay (NCATS).
# Results filed as inconclusive are left out. A call without a number means that no potency is given here. Active and inactive are the calls of the source. Unless noted, the call rests on the fitted dose curve; in most records, active means well fitted curve in the direction sought with a large enough effect; inconclusive means small, poorly fitted or top-dose-only effect, or another doubt; inactive means no such curve, though single readings can be large; an effect the other way counts as inactive or inconclusive.
# Experiments:
# [1] = target: Mitogen-activated protein kinase 10 (Mus musculus) (UniProt Q61831); assay: JNK3 AlphaScreen Assay (AID 530; active means well fitted curve in either direction with a large enough effect, not every such curve was filed as active;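 further: kinase came from lysate of stimulated human HepG2 cells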; further: potency means the concentration at half of the fitted maximal effect)
# Outline: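 Pre-activated (IL-1β/TNFα) JNK3 in HepG2 lysates phosphorylates biotin-GST-cJun(1-79), 10 uM ATP; anti-phospho-cJun(Ser73) AlphaScreen read at room temperature, pH 7.6 Tris buffer. Compounds pre-incubated 15 min as titrations.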
# [2] = Cell Viability - HUV-EC-C (AID 542); further: nearly all actives have a fitted effect of over 35% in size; further: potency means the concentration at half of the fitted maximal effect
# Outline: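 qHTS cytotoxicity: HUV-EC-C, 1000 cells/well, 5 hr settle, compound 40 hr 37 °C, CellTiter-Glo, luminescence. AC50 via Hill equation.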
# [3] = Cell Viability - H-4-II-E (AID 543); further: nearly all actives have a fitted effect of over 35% in size; further: potency means the concentration at half of the fitted maximal effect
# Outline: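 Luminescent ATP signal (CellTiter-Glo) served as the viability read-out, with cytotoxicity seen as a concentration-dependent ATP drop. Cells were treated for 40 hours in complete medium. AC50 values derive from Hill-equation modelling.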
# [4] = Cell Viability - Renal Proximal Tubule (AID 545); further: nearly all actives have a fitted effect of over 40% in size; further: potency means the concentration at half of the fitted maximal effect
# Outline: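 Cytotoxicity is scored as a concentration-dependent drop in cellular ATP in primary rat renal proximal tubule cells exposed for 40 hr. AC50 derives from Hill modelling.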
# [5] = Cell Viability - Mesenchymal (AID 546);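 further: cells exposed to compound for 40 hours before reading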; further: potency means the concentration at half of the fitted maximal effect
# Outline: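 Human kidney mesenchymal cells from normal renal glomeruli, 1000 cells/well, rested 5 hr at 37 °C, then treated 40 hr at 37 °C in complete medium. Cellular ATP read by CellTiter-Glo luminescence; AC50 from Hill-equation fits.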
# [6] = Cellular Toxicity (caspase-3) HepG2 (AID 654);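 further: cells exposed to compound for 16 hours before reading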
# Outline: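 Cells plated 5 hr at 37 °C, compound added, incubated 16 hr at 37 °C. Caspase-Glo 3/7 reagent followed, 20 min at room temperature, then luminescence read. Activation scored as signal increase; AC50 from Hill fit.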
# [7] = Cellular Toxicity (caspase-3) Jurkat (AID 655);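 further: cells exposed to compound for 16 h at 37 °C before reading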; further: potency means the concentration at half of the fitted maximal effect
# Outline: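 Caspase 3/7 activation is scored as increased luminescence in Jurkat cells cultured with compound for 16 hours in complete medium. AC50 values come from Hill fits of qHTS concentration-response data normalized to DMSO and 100 uM tamoxifen controls.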
# [8] = Cellular Toxicity (caspase-3) HUV-EC-C (AID 656)
# Outline: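 Read-out: luminescence proportional to caspase 3/7 activity, measured 20 min after adding Caspase-Glo 3/7 reagent. Cells (HUV-EC-C) had received compound for 16 hr at 37°C. Increases relative to DMSO and 100 uM tamoxifen gave concentration-response AC50 values.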
# [9] = Cellular Toxicity (caspase-3) SHSY5Y (AID 657)
# Outline: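 Cells plated and incubated 5 h at 37 °C, dosed over a concentration range, incubated 16 h, then given Caspase-Glo 3/7 reagent for 1 h at room temperature before luminescence reading. Staurosporine (10 uM) defined full stimulation.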
# [10] = Cellular Toxicity (caspase-3) BJ (AID 658)
# Outline: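 BJ human foreskin fibroblasts, 1000 cells/well, treated 16 hours at 37 °C in complete medium; caspase 3/7 activity by Caspase-Glo luminescence after 1 hr at room temperature. Normalized to DMSO and 10 uM staurosporine; AC50 from Hill fits.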
# [11] = Cellular Toxicity (caspase-3) MRC-5 (AID 659)
# Outline: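 MRC-5 human normal lung fibroblasts, 1500 cells/well, treated 16 h at 37 °C in complete medium. Caspase 3/7 measured by Caspase-Glo luminescence after 1 h at room temperature. Normalized to DMSO and 10 uM staurosporine; AC50 from Hill fit.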
# [12] = Cellular Toxicity (caspase-3) Mesangial (AID 660)
# Outline: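 Mesangial cells, 1000/well, 5 h settle at 37 °C; compound 16 h, 37 °C; Caspase-Glo 3/7 reagent 20 min RT; luminescence. Norm.: DMSO = 0%, tamoxifen 100 uM = 100%. AC50, Hill fit.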
# [13] = Cellular Toxicity (caspase-3) SK-N-SH (AID 661)
# Outline: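 Human neuroblastoma SK-N-SH, 1500 cells/well, 5 hr pre-incubation, then compound 16 hr, 37 °C. Caspase-Glo 3/7 reagent, 1 hr RT, luminescence. Norm. to DMSO/10 uM staurosporine; Hill-fit AC50.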
# [14] = Cellular Toxicity (caspase-3) H-4-II-E (AID 663);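 further: cells exposed to compound for 16 hr before readout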
# Outline: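 Rat hepatoma H-4-II-E cells (1500/well) plated 5 hr, then exposed to compound titrations for 16 hr at 37 °C. Caspase-Glo 3/7 luminescence read after 20 min at RT; data normalized to DMSO and 100 uM tamoxifen, AC50 from Hill fits.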
# [15] = Cellular Toxicity (caspase-3) N2a (AID 665);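 further: compound exposure lasted 16 h at 37 °C before readout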
# Outline: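 N2a cells, 1500/well, 5 h settle at 37 °C; cpd 16 h, 37 °C; Caspase-Glo 3/7, 1 h RT; luminescence. Norm: DMSO = 0, 10 uM staurosporine = 100%. AC50, Hill fit.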
# [16] = Cellular Toxicity (caspase-3) NIH 3T3 (AID 666);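 further: caspase signal read after 16 h compound exposure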
# Outline: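 Luminescence from aminoluciferin released by caspase-3/7 cleavage of a peptide substrate served as read-out. Mouse fibroblast NIH 3T3 cells were exposed to compounds over a concentration range for 16 hours, and AC50 values came from standard Hill modelling.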
# [17] = Cellular Toxicity (caspase-3) Renal Proximal Tubule (AID 667);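 further: cells exposed to compound for 16 hours at 37 °C before detection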
# Outline: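 In qHTS format, rat primary proximal tubule cells seeded at 1000 per well are exposed to compounds for 16 hours at 37 °C. An increase in Caspase-Glo 3/7 luminescence indicates caspase activation.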
# [18] = target: 3',5'-cyclic-AMP phosphodiesterase 4B (Homo sapiens) (UniProt Q07343); assay: qHTS Assay for Inhibitors of PDE-IV (AID 607; active means well fitted activation curve with a large enough effect in the main read-out, with a control signal flat, not every such curve was filed as active)
# Chain of 3',5'-cyclic-AMP phosphodiesterase 4B (Homo sapiens) (Q07343 whole entry, looked up): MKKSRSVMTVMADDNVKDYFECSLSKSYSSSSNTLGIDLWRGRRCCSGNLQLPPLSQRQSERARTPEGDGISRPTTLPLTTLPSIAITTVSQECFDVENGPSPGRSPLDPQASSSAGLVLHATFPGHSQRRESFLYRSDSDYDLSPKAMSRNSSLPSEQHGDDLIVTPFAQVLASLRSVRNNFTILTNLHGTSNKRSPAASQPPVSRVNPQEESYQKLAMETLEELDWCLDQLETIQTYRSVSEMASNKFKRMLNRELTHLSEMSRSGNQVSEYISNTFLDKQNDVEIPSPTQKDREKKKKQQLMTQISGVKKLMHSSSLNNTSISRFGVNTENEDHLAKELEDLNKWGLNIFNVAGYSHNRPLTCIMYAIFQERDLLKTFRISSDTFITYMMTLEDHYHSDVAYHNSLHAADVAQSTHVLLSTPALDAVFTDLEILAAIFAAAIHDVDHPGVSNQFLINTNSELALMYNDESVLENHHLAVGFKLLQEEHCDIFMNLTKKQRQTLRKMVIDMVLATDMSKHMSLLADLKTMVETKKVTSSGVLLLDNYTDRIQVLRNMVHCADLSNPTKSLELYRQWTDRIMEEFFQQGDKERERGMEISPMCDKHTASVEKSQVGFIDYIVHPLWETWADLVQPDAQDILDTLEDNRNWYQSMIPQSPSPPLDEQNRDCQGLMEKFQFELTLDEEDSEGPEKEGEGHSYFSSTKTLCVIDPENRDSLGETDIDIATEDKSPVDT
# Outline: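 The readout is membrane depolarisation from a cAMP-sensing CNG channel, detected with a potential dye at ex 535/em 590. Cells were HEK293-derived (endogenous PDE-IV) at 1000 cells/well, titrated up to 22.9 uM final.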
# [19] = Cell Viability - N2a (AID 540); details: N2a mouse neuroblastoma cell viability; activity change, negative = cytotoxicity: at 92.2 µM (top of the series); further: nearly all actives have a fitted effect of over 45% in size; further: potency means the concentration at half of the fitted maximal effect
# Outline: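 Luminescent ATP signal (CellTiter-Glo, 20 min at room temperature) served as the viability read-out after N2a cells were treated with compounds for 40 hours at 37 °C. Concentration-response data were fitted to the Hill equation for AC50.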
# [20] = Cell Viability - NIH 3T3 (AID 541); further: nearly all actives have a fitted effect of over 25% in size; further: potency means the concentration at half of the fitted maximal effect
# Outline: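 Luminescent ATP signal (CellTiter-Glo) served as the viability read-out after NIH 3T3 cells were exposed to compounds over a concentration range for 40 hr at 37 °C. Hill-equation modelling of concentration-response data gave AC50.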
smiles,measurement,setting,value
CCc1nc(N)nc(N)c1-c1ccc(Cl)cc1,Potency,[1],inactive
same,Potency,[2],inactive
same,Potency,[3],0.158 µM (active)
same,Potency,[4],inactive
same,Potency,[5],2 µM (active)
same,outcome,[6],inactive
same,Potency,[7],31.6 µM (active)
same,outcome,[8],inactive
same,outcome,[9],inactive
same,outcome,[10],inactive
same,outcome,[11],inactive
same,outcome,[12],inactive
same,outcome,[13],inactive
same,outcome,[14],inactive
same,outcome,[15],inactive
same,outcome,[16],inactive
same,outcome,[17],inactive
O=c1c(O)c(-c2ccc(O)cc2O)oc2cc(O)cc(O)c12,Potency,[1],inactive
same,outcome,[18],inactive
CC(C)c1ccc2c(c1)c(SC(C)(C)C)c(CC(C)(C)C(=O)O)n2Cc1ccc(Cl)cc1,Potency,[1],inactive
same,outcome,[18],inactive
COc1cc(OC)c(C(=O)CCCN2CCCC2)c(OC)c1,Potency,[1],inactive
same,outcome,[18],inactive
Cc1c(OCC(F)(F)F)ccnc1CS(=O)c1nc2ccccc2[nH]1 (stereo not drawn),Potency,[1],inactive
same,outcome,[18],inactive
O=c1ccc2ccc(O)c(O)c2o1,Potency,[1],inactive
same,outcome,[18],inactive
COc1ccc2cc([C@H](C)C(=O)O)ccc2c1,Potency,[1],inactive
c1ccc2[nH]c(-c3cscn3)nc2c1,Potency,[1],inactive
same,Potency,[2],inactive
same,Potency,[3],inactive
same,Potency,[4],inactive
same,Potency,[5],inactive
same,outcome,[18],inactive
same,outcome,[6],inactive
same,Potency,[7],inactive
same,outcome,[8],inactive
same,outcome,[9],inactive
same,outcome,[10],inactive
same,outcome,[11],inactive
same,outcome,[12],inactive
same,outcome,[13],inactive
same,outcome,[14],inactive
same,outcome,[15],inactive
same,outcome,[17],inactive
CCCc1cc(=O)[nH]c(=S)[nH]1,Potency,[1],inactive
same,Potency,[19],inactive
same,Potency,[20],inactive
same,Potency,[2],inactive
same,Potency,[3],inactive
same,Potency,[4],inactive
same,Potency,[5],inactive
same,outcome,[18],inactive
same,outcome,[6],inactive
same,Potency,[7],inactive
same,outcome,[8],inactive
same,outcome,[9],inactive
same,outcome,[10],inactive
same,outcome,[11],inactive
same,outcome,[12],inactive
same,outcome,[13],inactive
same,outcome,[14],inactive
same,outcome,[15],inactive
same,outcome,[16],inactive
same,outcome,[17],inactive
CN1CCC(=C2c3ccccc3CCc3sccc32)CC1,Potency,[1],inactive
COc1ccccc1N1CCN(CCN(C(=O)C2CCCCC2)c2ccccn2)CC1,Potency,[1],inactive
same,outcome,[18],inactive
NCCCCNCCCN,Potency,[1],inactive
same,outcome,[18],inactive
O=C1c2ccccc2-c2n[nH]c3cccc1c23,Potency,[1],1 µM (active)
same,outcome,[18],inactive
N=C(N=C(N)N)N1CCOCC1,Potency,[1],inactive
same,outcome,[18],inactive
Nc1cc(C(Cl)=C(Cl)Cl)c(S(N)(=O)=O)cc1S(N)(=O)=O,Potency,[1],inactive
same,outcome,[18],inactive
Cc1cccc(C#Cc2ccccc2)n1,Potency,[1],inactive
same,outcome,[18],inactive
CC1(C)NC(=O)N(c2ccc([N+](=O)[O-])c(C(F)(F)F)c2)C1=O,Potency,[1],inactive
same,outcome,[18],inactive
Cc1nc2n(c(=O)c1CCN1CCC(c3noc4cc(F)ccc34)CC1)CCCC2,Potency,[1],inactive
same,outcome,[18],inactive
CCN(CC)C(=S)SSC(=S)N(CC)CC,Potency,[1],inactive
same,outcome,[18],inactive
CN1C(C(=O)Nc2ccccn2)=C(O)c2sccc2S1(=O)=O,Potency,[1],inactive
same,outcome,[18],inactive
CCCCC(CC)COC(=O)C(C#N)=C(c1ccccc1)c1ccccc1 (stereo not drawn),Potency,[2],inactive
same,Potency,[4],inactive
same,Potency,[5],inactive
same,outcome,[6],inactive
same,Potency,[7],inactive
same,outcome,[8],inactive
same,outcome,[9],inactive
same,outcome,[10],inactive
same,outcome,[11],inactive
same,outcome,[12],inactive
same,outcome,[13],inactive
same,outcome,[14],inactive
same,outcome,[15],inactive
same,outcome,[16],inactive
same,outcome,[17],inactive
Cc1cc(O)c2c(c1)C(=O)c1cc(O)cc(O)c1C2=O,"activity change, negative = cytotoxicity",[19],-117% (active)
same,Potency,[2],31.6 µM (active)
same,Potency,[3],63.1 µM (active)
same,Potency,[4],inactive
same,outcome,[18],inactive
same,outcome,[6],inactive
same,Potency,[7],inactive
same,outcome,[8],inactive
same,outcome,[9],inactive
same,outcome,[10],inactive
same,outcome,[11],inactive
same,outcome,[12],inactive
same,outcome,[13],inactive
same,outcome,[14],inactive
same,outcome,[15],inactive
same,outcome,[17],inactive
CCCCN(CCCC)CCC(O)c1cc2c(Cl)cc(Cl)cc2c2cc(C(F)(F)F)ccc12 (stereo not drawn),Potency,[1],inactive
same,outcome,[18],inactive
C[C@H](Cc1ccc(O)c(O)c1)[C@@H](C)Cc1ccc(O)c(O)c1,outcome,[18],inactive
CCOc1cc(CC(=O)N[C@@H](CC(C)C)c2ccccc2N2CCCCC2)ccc1C(=O)O,Potency,[1],inactive
same,outcome,[18],inactive
O=c1c(O)c(-c2cc(O)c(O)c(O)c2)oc2cc(O)cc(O)c12,Potency,[1],12.6 µM (active)
same,outcome,[18],inactive
O=c1cc(N2CCOCC2)oc2c(-c3ccccc3)cccc12,Potency,[1],inactive
same,outcome,[18],inactive
CNC[C@H](O)c1ccc(O)c(O)c1,Potency,[1],inactive
same,outcome,[18],inactive
CN(C)c1ccc2nc3ccc(=[N+](C)C)cc-3sc2c1,Potency,[19],2.51 µM (active)
same,Potency,[20],0.631 µM (active)
same,Potency,[2],2.51 µM (active)
same,Potency,[3],7.94 µM (active)
same,Potency,[4],31.6 µM (active)
same,Potency,[5],31.6 µM (active)
same,outcome,[6],inactive
same,Potency,[7],inactive
same,outcome,[8],inactive
same,outcome,[9],inactive
same,outcome,[10],inactive
same,outcome,[11],inactive
same,outcome,[12],inactive
same,outcome,[13],inactive
same,outcome,[14],inactive
same,outcome,[15],inactive
same,outcome,[16],inactive
same,outcome,[17],inactive
NC(=NCc1ccccc1)NC(=O)c1nc(Cl)c(N)nc1N,Potency,[1],inactive
same,outcome,[18],inactive
Oc1ccc(OCc2ccccc2)cc1,Potency,[1],inactive
same,outcome,[18],inactive
O=C1NC(=O)C(c2ccccc2[N+](=O)[O-])=C1Nc1ccc(O)c(Cl)c1,outcome,[18],inactive
O=C(CCc1ccc(O)cc1)c1c(O)cc(O)cc1O,Potency,[1],inactive
same,outcome,[18],inactive
CC1(C)C(=O)N(CCN2CCC(C(=O)c3ccc(F)cc3)CC2)c2ccccc21,outcome,[18],inactive
Nc1nc(OCc2ccccc2)c2[nH]cnc2n1,outcome,[18],inactive
O=C(O)c1cc(=O)c2c(OCC(O)COc3cccc4oc(C(=O)O)cc(=O)c34)cccc2o1,Potency,[1],inactive
same,outcome,[18],inactive
Oc1ccc(-c2nc(-c3ccc(F)cc3)c(-c3ccncc3)[nH]2)cc1,outcome,[18],inactive
